High-throughput results as filed in PubChem.
pPAFAH FP inh: pPAFAH enzyme inhibitors, primary screen, biochemical, fluorescence polarization, human | Platelet-activating factor acetylhydrolase (Homo sapiens), Q13093 | recombinant pPAFAH, FP-rhodamine probe fluorescence polarization | inhibition, % at 3.39 µM | actives 1.5% (n = 330,000);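 active = inhibition above the mean inhibition across the screen plus 3 SD, cut at about 25% in these data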;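 note: inhibitors block binding of the rhodamine activity-based probe so polarization drops; 0% = enzyme with DMSO and 100% = wells lacking pPAFAH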
PAFAH2 inh: PAFAH2 enzyme inhibitors, primary screen, biochemical, fluorescence polarization, human; Platelet-activating factor acetylhydrolase 2, cytoplasmic (Homo sapiens), Q99487; recombinant PAFAH2, FP-rhodamine activity probe; inhibition, % at 3.39 µM; actives 0.99% (n = 340,000);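 active = inhibition above the mean over all tested compounds plus 3 SD, cut at about 30% in these data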;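 note: inhibitors block probe labeling of enzyme so polarization drops; 0% = enzyme with DMSO and 100% = wells lacking PAFAH2 protein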
Fam108B counter: mouse Fam108B serine hydrolase inhibitors, primary screen, counter-screen for RBBP9 inhibitor project, biochemical, fluorescence polarization; AID 1947, 2009; inhibition, % at 9.51 µM; actives 0.33% (n = 300,000); recombinant Fam108B, FP-Rh probe fluorescence polarization;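 active = inhibition above the screen mean inhibition plus 3 SD, computed separately per campaign, cut at about 18% in these data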;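 note: inhibitors lower polarization as less probe binds the enzyme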
PAFAH1B2 inh: PAFAH1B2 enzyme inhibitors, primary screen, biochemical, fluorescence polarization, human | actives 1.2% (n = 340,000) | AID 492953, 2010 | inhibition, % at 3.39 µM | recombinant PAFAH1B2, FP-rhodamine activity probe;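 active = inhibition above the mean of all tested compounds plus 3 SD, cut at about 24% in these data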;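 note: 0% = enzyme with DMSO and 100% = wells lacking PAFAH1B2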
Target sequence (P68402 whole entry, looked up): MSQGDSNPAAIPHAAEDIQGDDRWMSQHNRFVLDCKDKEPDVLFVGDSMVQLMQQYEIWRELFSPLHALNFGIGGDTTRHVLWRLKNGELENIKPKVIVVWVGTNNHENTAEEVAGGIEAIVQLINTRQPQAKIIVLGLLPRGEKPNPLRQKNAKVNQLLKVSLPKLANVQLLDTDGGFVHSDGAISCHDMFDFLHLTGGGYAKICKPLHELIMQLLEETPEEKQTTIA
PAFAH1B3 inh: PAFAH1B3 enzyme inhibitors, primary screen, biochemical, fluorescence polarization, human | actives 0.28% (n = 340,000) | Platelet-activating factor acetylhydrolase IB subunit alpha1 (Homo sapiens), Q15102 | inhibition, % at 3.39 µM | recombinant PAFAH1B3, FP-rhodamine probe;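 active = inhibition above the screen-wide average of all tested compounds plus 3 SD, cut at about 25% in these data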;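 note: 0% = enzyme with DMSO only and 100% = wells lacking PAFAH1B3 protein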
Target sequence (Q15102 whole entry, looked up): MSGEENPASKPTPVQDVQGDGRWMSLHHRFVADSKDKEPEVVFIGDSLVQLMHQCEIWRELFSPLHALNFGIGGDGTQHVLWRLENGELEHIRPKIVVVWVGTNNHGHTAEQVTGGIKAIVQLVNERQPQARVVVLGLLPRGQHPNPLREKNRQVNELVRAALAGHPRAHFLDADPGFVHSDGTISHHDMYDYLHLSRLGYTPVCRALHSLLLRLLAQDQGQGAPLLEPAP
PME-1 inh: PME-1 inhibitors via competitive probe labeling, primary screen, biochemical, fluorescence polarization, FP-Rh probe, HTS. Protein phosphatase methylesterase 1 (Homo sapiens), Q9Y570. recombinant PME-1. inhibition, % at 5.9 µM. actives 0.53% (n = 320,000);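 active = inhibition above the campaign mean of all compounds plus 3 SD, cut at about 26% in these data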;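 note: competitive labeling of PME-1 active site by serine hydrolase directed probe; 0% = PME-1 with DMSO and 100% = wells lacking PME-1 enzyme; inhibitors block probe labeling so polarization falls and inhibition rises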
PAFAH2 FP conf: PAFAH2 enzyme inhibitors, confirmation, biochemical, fluorescence polarization, human | shares compounds with PAFAH2 inh | recombinant PAFAH2, FP-rhodamine activity probe | inhibition, % at 3.39 µM | actives 65% (n = 2,300);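 active = mean inhibition over three repeats above a set limit taken from the earlier primary screen, cut at about 30% in these data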;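 note: inhibitor blocks binding of rhodamine activity probe so polarization falls; 0% = enzyme with DMSO and 100% = wells lacking PAFAH2 protein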
* marks the source's active call; other numbers are inactive results; · = not tested or not shown. Most compounds without a hit are left out; they make up all but 2.9% or so of the library.

SMILES | pPAFAH FP inh | PAFAH2 inh | Fam108B counter | PAFAH1B2 inh | PAFAH1B3 inh | PME-1 inh | PAFAH2 FP conf
Nc1cc(C(=O)OCC(=O)NCCC2=CCCCC2)ccc1Cl | 16 | 52* | · | 3 | -5 | · | 38*
COc1ccc(O)c(C(=O)c2cnn(C(=O)c3cc(C)oc3C)c2)c1 | 2 | 41* | 2 | 5 | 3 | -6 | 21
Cc1ccc(NC(=O)NNC(=O)c2cc3ccccc3cc2O)cc1C | 22 | -13 | -5 | 7 | 22 | 2 | ·
COc1cccc(NC(=O)Nc2nnc(Cc3ccccc3)s2)c1 | 1 | -6 | -5 | -7 | 0 | -4 | ·
CC(C)n1nccc1NC(=O)COC(=O)c1ccc(NC(N)=O)cc1 | 3 | 65* | · | 5 | 6 | · | 46*
O=C(COC(=O)C12CC3CC(CC(C3)C1)C2)Nc1ncc(Cl)cc1Cl | 21 | 43* | 3 | 14 | 4 | 2 | 26
O=C(CCCn1c(SCC(=O)c2ccc(O)c(O)c2)nc2ccccc2c1=O)NCC1CCCO1 (stereo not given) | 34* | 35* | -3 | 13 | 4 | 3 | 11
CCOc1ccc(C(=O)OCC(=O)NCc2ccco2)cc1OCC | 10 | 74* | 1 | 8 | 4 | -3 | 46*
CCCNC(=O)COC(=O)/C=C/c1ccc(C)o1 | 5 | 40* | 3 | 3 | 5 | 4 | 37*
Cc1ccc(CSCCC(=O)NCCc2ccc(Cl)cc2)cc1 | 6 | -2 | -3 | 15 | 1 | 0 | ·
CCOc1ccc(C(=O)N/N=C/c2ccc(-c3ccc(S(=O)(=O)Nc4ncccn4)cc3)o2)cc1 | 11 | 8 | -3 | 3 | -7 | -7 | ·
COC(=O)Cc1[nH]nc2c1C(c1c[nH]c3ccccc13)C(C#N)=C(N)O2 (stereo not given) | 0 | 3 | 4 | 0 | 10 | -4 | ·
Cc1cccc(N/C(N)=N/c2nc(CSc3ccc(Cl)cc3)cc(=O)[nH]2)c1 | 0 | · | 5 | · | · | -1 | ·
C#C[C@]1(O)CC[C@H]2[C@@H]3CCc4cc(OC5CCCC5)ccc4[C@H]3CC[C@@]21C | -1 | 53* | -1 | 1 | -4 | -5 | 51*
O=C(O)c1ccccc1NSc1ccccc1[N+](=O)[O-] | 13 | 37* | 2 | 4 | 6 | 8 | 26
O=C(COC(=O)c1ccc(O)cc1)Nc1ccccc1 | 17 | 92* | 3 | -3 | 8 | -7 | 80*
Nc1cc2sc(-c3ccc(C(=O)O)cc3)nc2cc1Cl | 8 | 4 | 0 | 3 | 6 | -1 | ·
Cc1nn(CC(=O)OCC(=O)c2ccccc2)c(C)c1[N+](=O)[O-] | 4 | -3 | · | 3 | 14 | · | ·
O=C(COC(=O)/C=C/c1ccco1)Nc1cccc([N+](=O)[O-])c1 | 7 | 84* | 2 | 4 | 10 | 0 | 85*
O=C(OCn1nnc2ccccc2c1=O)c1cccs1 | 7 | 47* | -1 | 6 | 5 | -3 | 37*
O=C(CCS(=O)(=O)c1ccc(Cl)cc1)N1CCN(S(=O)(=O)c2cccs2)CC1 | 5 | 51* | 3 | 10 | 18 | -2 | 40*
CC1CCCC(NC(=O)COC(=O)c2ccc3ccccc3n2)C1C (stereo not given) | 17 | 11 | 2 | 8 | 8 | 3 | ·
CCc1sc(/C=C(/C#N)C(N)=S)cc1[N+](=O)[O-] | · | 31* | · | 12 | 10 | · | 25
Cc1ccc(NC(=O)COC(=O)C2CC3C=CC2C3)cc1S(=O)(=O)N1CCCCC1 (stereo not given) | 13 | 60* | -2 | 5 | 19 | 5 | 52*
COc1ccc2[nH]c(=O)cc(C(=O)O)c2c1 | 8 | 6 | 7 | 3 | 14 | -3 | ·
SMILES | pPAFAH FP inh | PAFAH2 inh | Fam108B counter | PAFAH1B2 inh | PAFAH1B3 inh | PME-1 inh | PAFAH2 FP conf
Cc1ccc(NC(=O)COC(=O)c2ccc(Cl)cc2)cc1S(=O)(=O)N(C)C | 11 | 61* | -9 | -7 | -3 | 3 | 56*
CC(CCc1ccccc1)NC(=O)COC(=O)c1ccc(NC(N)=O)cc1 (stereo not given) | 0 | 67* | -8 | 6 | 4 | -8 | 64*
Cc1nc(Nc2cccc(O)c2)c2oc3ccccc3c2n1 | · | 7 | · | 7 | 6 | · | ·
Cc1cc(N(C)C)nc(Nc2ccccc2)n1 | 2 | 1 | · | -1 | 3 | -3 | ·
COc1cc2[nH]c(=O)n(C3CCCCC3)c(=O)c2cc1OC | 4 | 2 | 0 | 9 | 2 | 1 | ·
Cc1cc(C(=O)OCC(=O)Nc2ccc(F)cc2[N+](=O)[O-])c2ccccc2n1 | 5 | -1 | -6 | 1 | 10 | -2 | ·
Cn1cnc2c(N/N=C/c3cccs3)ncnc21 | -1 | · | -3 | · | · | -6 | ·
Cc1c(C)c2ccc(O)c(CN3CCCC3)c2oc1=O | 1 | -1 | 2 | 2 | 1 | -5 | ·
O=C(NCC1CC1(Cl)Cl)Nc1ccc(Cl)c(Cl)c1 (stereo not given) | -1 | -4 | -10 | 2 | 0 | -19 | ·
Cc1ccc(C(=O)OCC(=O)Nc2ccccc2)cc1S(=O)(=O)N1CCCCC1 | 14 | 50* | · | 5 | -3 | 3 | 36*
O=c1[nH]c2cc3c(cc2cc1CN(CCO)S(=O)(=O)c1ccccc1Cl)OCCO3 | 1 | 10 | 4 | 3 | 3 | -5 | ·
Cc1cc(NC(=O)COC(=O)CC2CCCC2)c([N+](=O)[O-])cc1C | 22 | 56* | 2 | 4 | 5 | 3 | 21
COc1cc2c(cc1OC)CN(Cc1ccc(C)s1)CC2 | 6 | 1 | 4 | 7 | -3 | 0 | ·
COc1ccc(Cc2nn3c(-c4ccccc4OC)nnc3s2)cc1 | 11 | 5 | -1 | 1 | 3 | 0 | ·
COc1ccc(NC(=O)COC(=O)c2cccc(S(=O)(=O)N(C)C)c2)cc1 | · | 41* | · | 8 | 6 | · | 25
CCN(C(=O)c1ccc2c(c1)OCO2)C12CC3CC(CC(C3)C1)C2 | 7 | 40* | · | 11 | 5 | · | 35*
COc1ccc(C(=O)NNC(=S)NC(=O)c2ccco2)cc1 | 1 | -16 | 0 | 4 | -4 | 7 | ·
CCOCCc1nnc(NC(=O)C2CCN(C(=O)c3ccco3)CC2)s1 | 3 | 2 | 0 | -3 | 8 | 2 | ·
O=C1CC(c2ccccc2)CN1C(=O)c1cncc(Br)c1 (stereo not given) | 3 | 64* | 5 | 0 | -2 | -2 | 61*
O=C(COC(=O)c1cccnc1Cl)Nc1ccc2c(c1)OCCO2 | 6 | 36* | 0 | -1 | 9 | 0 | 30*
